SMILES strings stand for the structures. Potency and affinity values are given separately. Calls of active or inactive are those of the source.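 The calls were made as follows: active = fitted EC50, the concentration giving half the signal drop, under 100 µM; inactive = the rest.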

This note sets out measurements from PubChem BioAssay AID623955 (NMMLSC, 2012).

For this assay, the target named is ATP-binding cassette sub-family B member 6 (Homo sapiens) (UniProt Q9NP58). The assay is described as follows: ABCB6 transporter inhibitors, dose response, K562-ABCB6 cells, flow cytometry, cherry pick 1 (AID 623955). To be noted: K562-ABCB6 porphyrin fluorescence, 1 h; series mostly up to 100 µM; response, lower = inhibition: at the top concentration.
ATP-binding cassette sub-family B member 6 (Homo sapiens), sequence (Q9NP58 whole entry, looked up): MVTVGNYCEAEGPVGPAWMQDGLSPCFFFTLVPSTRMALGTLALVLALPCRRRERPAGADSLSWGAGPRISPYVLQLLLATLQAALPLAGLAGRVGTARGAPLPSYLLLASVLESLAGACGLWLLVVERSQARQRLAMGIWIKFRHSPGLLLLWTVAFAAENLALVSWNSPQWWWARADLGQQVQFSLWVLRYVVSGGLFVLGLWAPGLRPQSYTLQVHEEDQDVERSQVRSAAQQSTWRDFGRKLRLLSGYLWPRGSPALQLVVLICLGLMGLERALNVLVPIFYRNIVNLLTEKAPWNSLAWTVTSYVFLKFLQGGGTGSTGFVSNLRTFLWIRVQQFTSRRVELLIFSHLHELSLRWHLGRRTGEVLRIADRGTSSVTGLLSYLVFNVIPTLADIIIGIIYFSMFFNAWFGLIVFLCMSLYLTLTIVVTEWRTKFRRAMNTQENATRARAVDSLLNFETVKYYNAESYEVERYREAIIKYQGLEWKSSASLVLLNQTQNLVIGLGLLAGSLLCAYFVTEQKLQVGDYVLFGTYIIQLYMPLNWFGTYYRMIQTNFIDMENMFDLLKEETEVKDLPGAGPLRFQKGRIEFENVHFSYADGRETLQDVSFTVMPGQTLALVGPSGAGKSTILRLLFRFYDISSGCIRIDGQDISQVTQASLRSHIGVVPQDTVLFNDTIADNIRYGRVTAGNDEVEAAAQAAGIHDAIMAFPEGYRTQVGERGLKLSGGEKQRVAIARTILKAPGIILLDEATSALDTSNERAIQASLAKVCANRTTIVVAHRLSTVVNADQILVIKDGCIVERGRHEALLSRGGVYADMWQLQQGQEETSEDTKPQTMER
With `COCCCNC(=O)CCc1nnc2ccc(N3CCC(C)CC3)nn12`, the “response, lower = inhibition” value is 98.7% (inactive).

With `CCOCCCNC(=O)CCc1nnc2ccc(N3CCCCC3)nn12`, the “response, lower = inhibition” value is 87.2% (inactive).

As for `CC(C)CCNC(=O)CCc1nnc2ccc(N3CCC(C)CC3)nn12`, the “response, lower = inhibition” value is 99.4% (inactive).

Regarding `CCc1ccc(CNC(=O)C2Cc3cc(S(=O)(=O)N4CCCC4)ccc3N2C(C)=O)cc1` (centres undefined), the “response, lower = inhibition” value was 92.3% (inactive).

On to `O=C(CCc1nnc2ccc(N3CCC4(CC3)OCCO4)nn12)N1CCCCC1`, for which the “response, lower = inhibition” value is 104% (inactive).

For `CCCNC(=O)CCc1nnc2ccc(N3CCC(C)CC3)nn12`, the “response, lower = inhibition” value was 91.6% (inactive).

Take `CCOC(=O)C(C)NC(=O)CCc1nnc2ccc(N3CCCCC3)nn12` (centres undefined): the “response, lower = inhibition” value is 101% (inactive).

With `CC1CCN(C(=O)CCc2nnc3ccc(N4CCC5(CC4)OCCO5)nn23)CC1`, the “response, lower = inhibition” value is 97.7% (inactive).

Regarding `O=C(CN1CCCCC1)Nc1cccc(Br)c1`, the “response, lower = inhibition” value was 100% (inactive).

For `CC1CCN(c2ccc3nnc(CCC(=O)N4CCCCC4)n3n2)CC1`, the “response, lower = inhibition” value is 97.7% (inactive).

Regarding `CCOC(=O)C(C)NC(=O)CCc1nnc2ccc(N3CCC(C)CC3)nn12` (centres undefined), the “response, lower = inhibition” value is 95.3% (inactive).

On to `CCN1CCN(C(=O)CCc2nnc3ccc(N4CCC5(CC4)OCCO5)nn23)CC1`, for which the “response, lower = inhibition” value is 103% (inactive).

Regarding `CCOC(=O)N1CCN(CC(=O)Nc2ccc(C)cc2)CC1`, the “response, lower = inhibition” value was 98.2% (inactive).

Consider `CCC(C)NC(=O)CCc1nnc2ccc(N3CCC(C)CC3)nn12` (centres undefined), for which the “response, lower = inhibition” value was 103% (inactive).

On to `CCN(CC)CCNC(=O)CCc1nnc2ccc(N3CCC(C)CC3)nn12`, for which the “response, lower = inhibition” value was 96% (inactive).

For `CC1CCN(c2ccc3nnc(CCC(=O)NCCCOC(C)C)n3n2)CC1`, the “response, lower = inhibition” value was 99.7% (inactive).

With `CN1CCN(C(=O)CCc2nnc3ccc(N4CCC5(CC4)OCCO5)nn23)CC1`, the “response, lower = inhibition” value was 101% (inactive).

In the case of `COC(=O)C(NC(=O)CCc1nnc2ccc(N3CCC(C)CC3)nn12)C(C)C` (centres undefined), the “response, lower = inhibition” value is 89.9% (inactive).

Consider `CC1CCN(c2ccc3nnc(CCC(=O)NC(C)C)n3n2)CC1`, for which the “response, lower = inhibition” value is 104% (inactive).

Consider `CC1CC(C)CN(C(=O)CCc2nnc3ccc(N4CCCCC4)nn23)C1` (centres undefined), for which the “response, lower = inhibition” value is 92.3% (inactive).

As to `CCOC(=O)C1CCN(C(=O)CCc2nnc3ccc(N4CCN(C)CC4)nn23)CC1`, the “response, lower = inhibition” value was 92.3% (inactive).

Consider `COC(=O)C(NC(=O)CCc1nnc2ccc(N3CCCCC3)nn12)C(C)C` (centres undefined), for which the “response, lower = inhibition” value was 104% (inactive).

With `CCOC(=O)CNC(=O)CCc1nnc2ccc(N3CCC(C)CC3)nn12`, the “response, lower = inhibition” value is 96.3% (inactive).

As for `COCCNC(=O)CCc1nnc2ccc(N3CCC(C)CC3)nn12`, the “response, lower = inhibition” value is 93% (inactive).
